# Calls of active or inactive are those of the source.
# Experiments:
# [1] = tested on: XIP peptide (Xip251-270) binding; assay: small-molecule binders of XIP peptide, primary screen, biochemical, small-molecule microarray, fluorescence 635/667 nm, 0.1 µg/mL protein (AID 1182); conditions: fluorescent protein binding, 635 nm, higher = more signal, called active from +8 up or from −8 down
# XIP peptide (Xip251-270) = assay: small-molecule binders of XIP peptide, primary screen, biochemical, small-molecule microarray, fluorescence 635/667 nm, 0.5 µg/mL protein (AID 1183); conditions: small-molecule microarray binding, fluorescence 635 nm; higher = more signal
# [2] = Plasmodium falciparum growth inhibition, primary screen, strain 3D7, DAPI fluorescence, 100 nL (AID 1184);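 further: parasites grown inside human red blood cells in medium with human serum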; conditions: P. falciparum 3D7 growth, 3 d, higher = more signal
# [3] = molecular target: Homeobox protein Hox-A13 (Mus musculus) (UniProt Q62424); assay: inhibitors of HoxA13-DNA binding, primary screen, biochemical, fluorescence polarization, labeled oligonucleotide (AID 1185); conditions: 15 min, higher = more signal, called active from +8 up or from −8 down
# Sequence of Homeobox protein Hox-A13 (Mus musculus) (Q62424 whole entry, looked up): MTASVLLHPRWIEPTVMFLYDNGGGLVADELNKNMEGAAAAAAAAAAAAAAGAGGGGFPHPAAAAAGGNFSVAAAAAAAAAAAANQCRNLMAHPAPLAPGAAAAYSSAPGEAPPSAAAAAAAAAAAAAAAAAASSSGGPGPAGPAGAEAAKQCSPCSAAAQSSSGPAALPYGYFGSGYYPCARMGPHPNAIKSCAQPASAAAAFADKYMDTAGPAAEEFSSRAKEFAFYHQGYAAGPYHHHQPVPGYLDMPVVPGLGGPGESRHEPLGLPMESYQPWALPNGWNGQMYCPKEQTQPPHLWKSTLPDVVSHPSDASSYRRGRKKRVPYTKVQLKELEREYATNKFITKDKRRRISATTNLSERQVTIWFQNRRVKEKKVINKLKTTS
Compound,composite z-score [1],composite z-score (XIP peptide (Xip251-270)),z-score [2],z-score [3]
CCOC(=O)CCN1C(=O)[C@H]2[C@H]3[C@H](O)[C@H](O)CC(=O)[C@@H]3CC[C@H]2C1=O,0.0603 (inactive),0.61,-0.0726,-2.98 (inactive)
CO[C@H]1COC(=O)CC=C[C@H](C)[C@H](OC)COC(=O)[C@@H](C)NC(=O)CC=C[C@@H]1C,0.533 (inactive),0.356,-0.205,-0.75 (inactive)
CCOC(=O)[C@H](Cc1ccccc1)NC(=O)CCC1CC(OC(=O)NCc2ccc3c(c2)OCO3)CC2(CCCC(COC(=O)NCCOc3ccccc3)O2)O1 (stereo not given in full),-0.125 (inactive),0.565,-1.57,-0.985 (inactive)
C[C@@H](c1ccccc1)N1C(=O)[C@H]2[C@H]3[C@H](O)[C@H](O)CC(=NOCc4ccccc4)[C@@H]3CC[C@H]2C1=O,0.641 (inactive),0.169,-1.49,-3 (inactive)
CC(CCC(=O)OC[C@H]1O[C@H](C#Cc2ccccc2)C=C[C@@H]1Oc1ccc(C)cc1)=NOC(C)CN1CCCCc2nc(C)c(C)cc21 (stereo not given in full),-0.185 (inactive),0.0787,-2.06,-2.02 (inactive)
CC(=O)OC[C@H]1O[C@@H](ON=C(C)C)[C@H](OC(C)=O)[C@@H](OC(C)=O)[C@@H]1OC(C)=O,-0.0542 (inactive),-0.245,0.213,-0.383 (inactive)
CCOC(=O)[C@H](CC(C)C)NC(=O)CCC1CC(OC(=O)NCCc2ccc(F)cc2)CC2(CCCC(COC(=O)NCCOC)O2)O1 (stereo not given in full),0.0029 (inactive),0.39,-1.9,-6.12 (inactive)
CCN1C(=O)[C@H]2[C@H]3[C@H](O)[C@H](O)CC(=NOCC=C(C)CCC=C(C)C)[C@@H]3CC[C@H]2C1=O,-0.544 (inactive),0.615,-0.298,-3.73 (inactive)
CC(CCN1CCc2nc(-c3ccccc3)c(-c3ccccc3)cc2C1)=NO[C@@H](C)c1cc(-c2c(C)cc(C)cc2C)no1,1.27 (inactive),0.416,-1.31,0.713 (inactive)
C#CCCCON=C1[C@H]2CCn3c(=O)n(Cc4cc5c(cc4Cl)OCO5)c(=O)n3[C@H]2[C@H](O)[C@@H]2O[C@H]12,-0.18 (inactive),0.278,-0.579,-0.911 (inactive)
CCCNC(=O)OC[C@H]1O[C@H](CCON=C2c3cc(OC)ccc3O[C@H](c3cccc(OC)c3)[C@H]2O)C=C[C@@H]1Oc1ccc(OC)cc1,0.328 (inactive),0.693,0.365,-1.94 (inactive)
CC(C)CON=C1C[C@@H](O)[C@@H](O)[C@@H]2[C@@H]3C(=O)N(Cc4ccccc4)C(=O)[C@@H]3CC[C@H]12,-0.0404 (inactive),0.106,-1.65,-2.34 (inactive)
C[C@@H]1CC[C@H]2C(=O)O[C@@H](COc3ccc(C(C)(C)C)cc3)CN2[C@H]1c1ccc(Br)cc1,-0.382 (inactive),0.619,0.907,0.503 (inactive)
Cc1ccc(C(C)C)n1C(=O)OC(C)(C)C,-0.488 (inactive),-0.0079,0.271,0.936 (inactive)
C#CCCCON=C1C[C@@H](O)[C@@H](O)[C@@H]2[C@@H]3C(=O)N(C[C@@H]4CCCO4)C(=O)[C@@H]3CC[C@@H]12,0.141 (inactive),0.384,1.38,0.866 (inactive)
CC(CCN1CCCc2nc(C)c(C)cc21)=NOC[C@@H](C)[C@H](OCc1ccccc1)C(C)C,-0.563 (inactive),0.548,-0.342,-3.09 (inactive)
CCc1cc2c(nc1CC)CCN(CCC(C)=NOC[C@@H](C)[C@H](OCc1ccccc1)C(C)C)C2,-0.259 (inactive),-0.125,0.23,-3.53 (inactive)
CCOC(=O)[C@H](Cc1ccccc1)NC(=O)CCC1CC(OC(=O)NCc2cccc3ccccc23)CC2(CCCC(COC(=O)NCCOc3ccccc3)O2)O1 (stereo not given in full),-0.0988 (inactive),0.512,-1.86,-2.04 (inactive)
CC(=O)OC[C@H]1O[C@H](CCON=C(C)CCN2CCCc3nc(C)c(C)cc32)C=C[C@@H]1OC(C)=O,0.36 (inactive),0.651,-1.47,-6.43 (inactive)
CC(=O)OC[C@H]1O[C@H](CC=NO[C@H](C)c2cn([C@@H]3COC[C@H]3O)nn2)C=C[C@@H]1OC(C)=O,-0.205 (inactive),0.644,-0.0896,0.928 (inactive)
CCOC(=O)[C@H](Cc1ccccc1)NC(=O)CCC1CC(OC(=O)NCc2cccc3ccccc23)CC2(CCCC(COC(=O)NCc3ccc4c(c3)OCO4)O2)O1 (stereo not given in full),-0.322 (inactive),0.818,0.721,-3.19 (inactive)
O=C1CCCC=C1C(O)COCc1ccccc1 (stereo not given),0.253 (inactive),0.269,-0.674,-3.62 (inactive)
CO[C@H]1COC(=O)[C@H](C)COC(=O)[C@@H](OCc2ccccc2)C=C[C@@H]1C,0.277 (inactive),-0.348,1.25,-0.571 (inactive)
Cc1ccc2[nH]c3nc(CCCn4ccnc4-c4ccccc4)nnc3c2c1,-0.0582 (inactive),0.623,-1.09,-0.867 (inactive)
CO[C@@H]1COC(=O)[C@H](COCc2ccccc2)NC(=O)CC=C[C@@H](C)[C@H](OC)COC(=O)[C@@H](C)NC(=O)CC=C[C@H]1C,0.455 (inactive),0.261,0.591,-1.83 (inactive)
